Hits are enriched below; roughly 7.6% of the tested compounds scored in any of these assays.
BRCA1 expr up: BRCA1 expression activation; MCF7-BRCA1-FFLuc reporter, luminescence, 48 h; response scale: scaled: vehicle 0%, 10 µM genistein 100%; Potency, µM (titrated, usually from 46.1 µM), actives largely listed as activators; actives 1.1% (n = 380,000); AID 624202; also: nearly all actives have a fitted effect of over 80% in size
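MCF7-BRCA1-FFLuc cells, 2000/well in phenol-red-free MEM, attached 2 h then treated 48 h at 37 C. Luciferase luminescence read 15 min after reagent; normalized to genistein maximum activation (10microM) and DMSO, concentration-response fitted.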
p53 reactivator: restores transcriptional activity of mutant p53. H1299 p53-A138V BP100-luciferase reporter, luminescence, 24 h. Potency, µM (top dose mostly 92.2 µM), most hits filed as activators. actives 0.063% (n = 320,000). AID 504706; also: nearly all actives have a fitted effect of over 45% in size
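p53-null H1299 cells stably carrying temperature-sensitive p53-A138V and a BP100-luciferase reporter were pinned with compounds (4-point, 1:5 series) and held 24 hrs at 37 deg C. Luminescence was read 10 min after detection reagent.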
RORg inh: blocks mouse ROR gamma transcriptional activity; P51450; Drosophila S2 Gal4-RORgamma UAS-luciferase reporter, 20 h; Potency, µM (doses to about 53.6 µM), actives largely listed as inhibitors; actives 5.4% (n = 310,000); AID 2551; also: nearly all actives have a fitted effect of over 60% in size
Target sequence (P51450 whole entry, looked up, the tested form may be a part): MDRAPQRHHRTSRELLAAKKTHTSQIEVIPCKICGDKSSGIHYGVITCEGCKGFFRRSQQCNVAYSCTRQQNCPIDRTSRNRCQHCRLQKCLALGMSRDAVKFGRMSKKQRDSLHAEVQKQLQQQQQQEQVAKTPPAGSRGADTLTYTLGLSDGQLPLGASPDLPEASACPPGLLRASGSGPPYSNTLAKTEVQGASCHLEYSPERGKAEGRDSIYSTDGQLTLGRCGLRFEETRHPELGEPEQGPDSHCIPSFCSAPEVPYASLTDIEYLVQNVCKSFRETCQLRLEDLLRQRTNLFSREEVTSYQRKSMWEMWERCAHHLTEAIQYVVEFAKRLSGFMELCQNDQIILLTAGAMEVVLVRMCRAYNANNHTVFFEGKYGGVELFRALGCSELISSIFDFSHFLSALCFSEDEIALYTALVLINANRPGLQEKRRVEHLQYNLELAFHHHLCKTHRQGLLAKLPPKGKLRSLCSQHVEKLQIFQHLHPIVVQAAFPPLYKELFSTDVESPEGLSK
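Compounds are pin-transferred onto Drosophila Schneider cells expressing a copper-inducible Gal4–ROR gamma transactivation domain fusion. After 1 hr, copper sulfate is added to 700 uM final; luciferase is read 20 hr later.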
Gal4-VP16 FLuc: inhibits Gal4-VP16 luciferase reporter, ROR gamma counter-screen. actives 3.5% (n = 310,000). AID 2546. Potency, µM (top dose mostly 53.6 µM), usual class: inhibitors. Drosophila S2 Gal4-VP16 UAS-luciferase, luminescence, 20 h;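 also: Gal4-VP16 expression switched on by copper sulfate through the metallothionein promoter; nearly all actives have a fitted effect of over 50% in size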
ELG1 repair inh: inhibitors of ELG1-dependent DNA repair in HEK293T cells. HEK293T ELG1-luciferase reporter, luminescence, 16 h; DNA damage induced by 5-fluorouridine. Potency, µM (highest dose often 46.1 µM), hits mostly inhibitors. actives 2.3% (n = 330,000). AID 504467; also: nearly all actives have a fitted effect of over 55% in size
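DMSO vehicle served as the neutral condition. Each well held 2,000 cells given 5-fluorouridine plus compound; after 16 hr at 37 °C/5% CO2, ONE-Glo was added and luciferase measured 30 min later.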
Giardia killer: kills Giardia lamblia; AID 540267; activity change, % at 7.66 µM, hits read low; actives 0.15% (n = 340,000); Giardia lamblia trophozoite viability; in the data active = activity change below about -80%; inconclusive = between about -30% and that limit;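 also: parasites exposed to compound for two days anaerobically before the ATP read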
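Each well holds 100 Giardia trophozoites and compound. After two days (48 hrs) at 37 deg C in anaerobic conditions, ATP is quantified by luminescence.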
Hits are given with their value; 0 = inactive; ? = inconclusive; - = no result given; ! = a repeat was not active; [ ] = another dose, or the depositor's remark. Unless noted, calls follow the shape of the dose curve; as a rule, active = well fitted curve in the direction sought with a large enough effect; inconclusive = small, poorly fitted or top-dose-only effect, or another doubt; inactive = no such curve, though single readings can be large; an effect the other way counts as inactive or inconclusive.

SMILES	BRCA1 expr up	p53 reactivator	RORg inh	Gal4-VP16 FLuc	ELG1 repair inh	Giardia killer
CCOC(=O)C1=C(C)N(C)C(=O)NC1c1ccc(C)s1 (stereo not drawn)	0	0	0	0	0	0
O=C(O)CCSc1nc2ccccc2s1	0	0	1.8µM	0	0	0
Cn1nc(C(=O)Nc2nc3ccccc3[nH]2)ccc1=O	7.9µM	0	?	?	?	0
CCOC(=O)/C(C#N)=C\c1cn(C)c2ccccc12	0	0	0	0	5.8µM	0
COc1ccc(C(=O)C(CCC(CNC(C)(C)C)C(=O)c2ccc(OC)cc2)CNC(C)(C)C)cc1 (stereo not drawn)	0	0	?	13µM	8.2µM	0
Cc1ccc(-c2cc(C(=O)Nc3ccc(S(=O)(=O)Nc4cc(C)on4)cc3)c3ccccc3n2)c(C)c1	0	0	?	0	0	0
Cc1cccc(-c2nnc(-c3ccccc3)o2)c1	0	11µM	0	0	?	0
C(=N\Nc1nc2ccccc2[nH]1)/c1cccc2nccnc12	0	0	1µM	5.62µM	?	0
Cc1cc(C(=O)N/N=C/c2ccc(-c3cccc([N+](=O)[O-])c3)o2)n[nH]1	0	0	0	0	0	0
CCCNc1ccc(S(=O)(=O)N(CC)CC)cn1	0	0	0	0	0	0
Cc1cc(CN2CCN(CCC#N)CC2)c(O)c(C2(C)CCCCC2)c1	0	0	0	0	0	0
Cc1cccc(NC(=S)N/N=C/c2ccc([N+](=O)[O-])s2)c1	0	0	1.3µM	3.2µM	?	0
O=c1cc(-c2ccc(F)cc2F)[nH]c2ccccc12	-	0	8.91µM!	0	0	-
CC(C)(C)OC(=O)N1CCC[C@H]1c1nnc(SC/C=C/c2ccccc2)o1	0	0	0	0	0	0
CCS(=O)(=O)Nc1ccc(C2=NN(C(=O)c3ccco3)C(c3ccc(C)cc3)C2)cc1 (stereo not drawn)	0	0	0	18µM	?	0
O=C(CSc1ccc(Cl)cc1)Nc1ncccn1	0	0	0[10 µM]	0	?	0
S=c1[nH]ncn1/N=C/c1ccccc1	0	0	?	?	0	0
CC(=O)Oc1ccc(OC(C)=O)c(SCCCCCCl)c1	0	0	?	0[10 µM]	?	0
Cc1ccc(-c2cc(-c3cccc(F)c3)n[nH]2)c(O)c1	0	?	11µM	10µM	?	0
O=C(Nc1ncccn1)c1cc(-c2cccc(Br)c2)nc2ccccc12	0	0	0	0	?	?
CC(=O)C1=C(C)NC(SCC(=O)c2ccc(F)cc2)=C(C#N)C1c1ccco1 (stereo not drawn)	0	0	0	0	?	0
NS(=O)(=O)c1ccc(NC2=CC(=O)C(=O)c3ccccc32)cc1	0	0	10µM	?	10µM	0
CCN1CCN(S(=O)(=O)c2ccc(Cl)c(C(=O)N(C)Cc3cccc(Cl)c3Cl)c2)CC1	0	0	-	-	?	0
CCNc1ccc(C(=O)N/N=C/c2c(C)nn(-c3ccccc3)c2N2CCCC2)cc1[N+](=O)[O-]	0	0	0	?	21µM	0
Cc1cccc(NS(=O)(=O)c2ccc(C(=O)NCC3CCCO3)cc2)c1C (stereo not drawn)	0	0	0	0	0	0
SMILES	BRCA1 expr up	p53 reactivator	RORg inh	Gal4-VP16 FLuc	ELG1 repair inh	Giardia killer
Cc1ccc(-n2ncc3c(=O)n(CC(=O)N4CCCc5ccccc54)cnc32)cc1C	0	0	0	0	23.1µM	0
Cc1cc(N/N=C/c2ccc(N(C)C)cc2)c2ccccc2n1	?	-	15.8µM	?	0	0
CCOC(=O)CN(C)C(=O)CCc1nnc(-c2ccsc2)o1	0	0	14µM	?	0	0
C[C@H](NC(=O)OC(C)(C)C)c1nnc(SCC(=O)Nc2cccc(Cl)c2)o1	0	0	0	0	?	0
CCNC(=S)N1CCN(c2ccccc2OCC)CC1	0	0	0	0	0	0
CC(C)OC(=O)CC1C(=O)NCCN1C(=S)NC(=O)c1ccc(F)cc1 (stereo not drawn)	0	0	3.16µM	8.91µM	0	0
CNC(=O)CN1C(=O)CSc2nc(C)cc(C)c21	0	0	0	0	0	0
CC(=O)N1CCN(c2ccc(NC(=O)c3cc(Cl)ccc3Cl)cc2)CC1	0	0	0[1.91 µM]	0	0	0
CCN(C(=O)CN1C(=O)COc2ccc(S(=O)(=O)N3CCOCC3)cc21)c1ccc(OC)cc1	0	0	0	0	0	0
Cc1ccc(NC(=S)N/C(=N/S(=O)(=O)c2ccccc2)c2ccccc2)cc1	13µM	?	?	13µM	?	0
Cc1ccnc(SCC(=O)c2cccs2)n1	2.51µM	0	0	0	?	0
COc1ccc(NC(=O)c2ccccn2)cc1S(=O)(=O)N1CCOCC1	0	0	0	0	0	0
O=C(NC(=S)Nc1ccc(N2CCOCC2)c(Cl)c1)c1cncc(Br)c1	0	0	1µM	0.562µM	?	0
CC1Cn2c(COc3ccccc3)nnc2S1 (stereo not drawn)	0	0	0	0	0	0
Cc1ccccc1NC(=S)NCCC(c1ccccc1)c1ccccc1	0	0	5.01µM	12.6µM	0	0
CCc1nnc(SCC(=O)Nc2nccs2)n1CC	0	0	0	0	0	0
C/C(=N/Nc1nc(C)c(C)s1)c1cccc([N+](=O)[O-])c1	0	?	11µM	?	0	0
Cc1cccc(NC(=S)NNC(=O)c2cccc([N+](=O)[O-])c2)c1	0	0	0	0	0	0
CC(=O)CSc1ccc(-c2nc3ccccc3[nH]2)cn1	0	0	10µM	11µM	?	?
Cc1ccc2[nH]c(-c3ccccc3)c(CN(C)C)c(=O)c2c1	0	0	0	0	0	0
COc1ccc(-c2cc(C(=O)Nc3ccccc3O)c3ccccc3n2)cc1OC	0	0	0	0	23µM	0
CCC(CC)=NNC(=O)c1ccccc1OCc1ccc(F)cc1	0	0	0	0	0	0
O=C(COC(=O)c1cc(Cl)ccc1O)c1ccc2c(c1)OCO2	0	0	-	-	?	0
COC(=O)CNC(=O)C1CCC(CNS(=O)(=O)c2cccc3nsnc23)CC1 (stereo not drawn)	0	0	0	0	0	0
O=C(CSc1ccc(-c2cccs2)nn1)N1CCCCCC1	12.6µM	?	?	0	?	0
Cc1nc2sc3c(c2c(=N)n1N)CCCC3	0	0	0	0	0	0
CC(C)(C)n1nc2c(c1NC(=O)c1ccc(Cl)c([N+](=O)[O-])c1)CS(=O)(=O)C2	0	0	0	0	0	0
